From PubChem BioAssay (NCI) come the findings set out here.

In this test the test system is MDA-MB-468 breast. The test is described as follows: NCI-60 one-dose screen, 48 h (100 = growth as untreated, 0 = no growth, -100 = all killed). Conditions: 10 µM unless noted.

Where “and” joins values, the source holds several entries; their conditions need not be identical. Identical values can stand only once. This is part of a sample that, as a whole, favours compounds with a hit. Of some 83,000 tested, about 20% had one in any assay.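 Values shown are percent growth following 48 h exposure of cells in 96-well plates to a single concentration of compound; below 10 was considered active.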 Calls of active or inactive are those of the source.

In the case of `COc1ccc(NC(=S)NNc2ccc(-c3ccc(OC)c(OC)c3)nn2)cc1`, the growth is 109% (inactive).
The same measure for `COc1cccc(-c2cc(-c3cccc(NS(C)(=O)=O)c3)nc(N)c2C#N)c1O`: 2.89% (active); for `N#Cc1cnc2ccc(-c3cnc4n[nH]nc4c3)cc2c1N1CCc2cc(F)c(Cl)cc21`: -13.9% (active); for `C/C(=C\c1ccc([N+](=O)[O-])cc1)C(=O)O`: 116% (inactive).
As for `O=C(O)c1[nH]c(=O)[nH]c(=O)c1[N+](=O)[O-]`, the figure is 109% (inactive); as for `Nc1ccc(S(=O)(=O)Nc2ncccn2)cc1`, 109% (inactive); as for `O=C(CCCCCCCC(=O)N1CCCCC1)N1CCCCC1`, 105% (inactive).
As for `Cc1ccc(N(C(=O)CCc2c[nH]c3ccccc23)[C@H](C(=O)Nc2ccc(Cl)cc2)c2cccc([N+](=O)[O-])c2)cc1`, the growth is 91.3% (inactive).
As for `Cn1c(/C=C/[N+](=O)[O-])cc2ccccc21`, the figure is -36.6% (active); as for `O=[N+]([O-])c1ccc(N=Nc2cc(S(=O)(=O)O)c3cccc(S(=O)(=O)O)c3c2O)cc1`, 118% (inactive).
For the compound `Cc1oc(-c2ccc(Cl)cc2)nc1C1=NN(C(=O)c2ccncc2)C(c2ccccc2)C1` (stereo not drawn), the growth is 108% (inactive).
As for `CCn1cc(C(=O)NNC(=S)Nc2ccc(C)cc2)c(=O)c2ccc(C)nc21`, the figure is 88% (inactive); as for `NC(=S)N1N=C(c2ccc(Cl)cc2)CC1c1cc2ccccc2[nH]c1=O` (stereo not drawn), 111% (inactive).
The same measure for `COc1ccc(C(O)c2cc3c(N)c(C(=O)Nc4cccc(OC)c4)sc3nc2C)cc1` (stereo not drawn): 5.65% (active).
The same measure for `CC(=O)Cc1nsc(NC(=O)c2ccoc2COc2ccccc2)n1`: 124% (inactive).
`CNC(=O)c1ccccc1Nc1nc(Nc2ccc3c(c2OC)CCC[C@H](N2CCN(CCO)CC2)C3)ncc1Cl`: the growth was -52.8% (active).
As for `CNC(=O)c1cccc(-c2ccc3c(N4CCOC[C@@H]4C)nc(N4CCOC[C@@H]4C)nc3n2)c1`, the growth is -30.7% (active) and -22.8% (active).
As for `COC(=O)c1ccc2oc(NC(=O)c3ccc(Nc4ccc([N+](=O)[O-])cc4C)c([N+](=O)[O-])c3)nc2c1`, the figure is 102% (inactive); as for `S=C1NCc2cncnc2N1`, 99.7% (inactive).
The same measure for `O=C(CCCCCCN1CC(=O)N2[C@H](c3ccc(Br)cc3)c3[nH]c4ccccc4c3C[C@@H]2C1=O)NO`: 33.9% (inactive); for `Oc1ccc(Cl)cc1Sc1cc(Cl)ccc1O`: 22% (inactive).
The same measure for `CC1C(=O)c2ccccc2CC1C(=O)O` (stereo not drawn): 118% (inactive); for `CCn1c(SC/C(=N/O)c2ccccc2)nnc1-c1ccccc1`: 108% (inactive); for `O=C(Nc1cccc(Cl)c1)Nc1cccc(Cn2c(=O)[nH]c3ccc(Oc4ncccn4)cc3c2=O)c1`: -0.625% (active).
Turning to `CC(=O)Nc1ccc(NC(=O)Nc2cccc(-c3nc(-c4ccc(NC(=O)c5cccnc5)cc4Cl)no3)c2)cc1C(F)(F)F`, the growth was -84.7% (active).
The same measure for `CCOC(=O)c1c(C(F)(F)F)n([O-])c2ccc(Cl)cc2[n+]1=O`: -55.3% (active); for `O=C(Nc1ccc(Cl)c(C(F)(F)F)c1)Nc1ccc2oc(=O)ccc2c1`: 24.8% (inactive); for `C[C@]12CCc3nc(Nc4ccc(O)cc4)sc3C1=CC[C@@H]1[C@@H]2CC[C@]2(C)/C(=N/NC(N)=S)CC[C@@H]12`: -58.2% (active).
The same measure for `COc1ccc(-c2cc(-c3cc(OC)ccc3OC)nc(SCC(C)=O)c2C#N)cc1`: 56.2% (inactive); for `CN(C)CCC(=O)c1ccc(Cl)cc1`: 97.3% (inactive) and 97.2% (inactive); for `C#CCOc1ccc(C(Nc2cc(Cl)ccc2Cl)c2nnnn2C2CCCCC2)cc1` (stereo not drawn): 88.5% (inactive).
As for `Cc1cccc(CC(=O)c2ccccc2)n1`, the figure is 92.8% (inactive).
Turning to `COc1cccc(/C=C/C(=O)Nc2cc(OC)c3c(c2)OCO3)c1`, the growth is 92.6% (inactive).
As for `O=C(NNc1ccccc1)OCc1ccccc1`, the figure is 108% (inactive).
As for `Cc1cc(C)c(S(=O)(=O)/N=c2/n(-c3ccccc3)nc3n2CCN3C2=NCCN2)c(C)c1`, the figure is 30% (inactive); as for `CC(C)NCCCCCNc1cc(O)cc2cccnc12`, 18.6% (inactive); as for `COc1ccc2c(c1)OC13Oc4cc(OC)ccc4C=C1CCCCC3=C2`, 95.6% (inactive).
The same measure for `COc1ccc(NS(=O)(=O)c2ccc(-c3cnc(C4CC4)o3)cc2)cc1`: 12.5% (inactive).
Turning to `COc1ccc(-c2c(-c3cc(OC)c4c(c3)OCO4)noc2N)cc1`, the growth was -2.08% (active).
As for `O=C1c2c(c3c4ccccc4[nH]c3c3ccc4ccccc4c23)C(=O)N1CCN1CCNCC1`, the growth is 76.5% (inactive).
Turning to `CC(=O)OC[C@@]12Oc3c(cccc3-c3ccc(O)c4c3O[C@]3(COC(C)=O)C(=C4O)C(=O)C[C@H](C)[C@@H]3OC(C)=O)C(O)=C1C(=O)C[C@H](C)[C@@H]2OC(C)=O`, the growth is -30.2% (active).
The same measure for `COC(=O)N1CCN(CCNCc2ccc(NC(=O)c3ccc(C)c(C#Cc4cnc5cccnn45)c3)cc2C(F)(F)F)CC1`: -8.93% (active); for `NC(Cc1c[nH]c2ccccc12)C(=O)O` (stereo not drawn): 110% (inactive) and 112% (inactive).
The same measure for `O=C(c1ccccc1)C(CN1CCCCC1)c1ccccc1` (stereo not drawn): -29.1% (active).
The same measure for `CCN1CCOC1C(C)C` (stereo not drawn): 109% (inactive); for `COc1cc(-c2cccc([N+](=O)[O-])c2)c(-c2nc(-c3ccccc3)c(-c3ccccc3)n2C2CC2)cc1OC`: 49.4% (inactive).
Turning to `O=C(N/N=C/c1ccc([N+](=O)[O-])cc1)c1ccc2nc(-c3ccc(Cl)cc3)[nH]c2c1`, the growth was -38.9% (active).
Regarding `Oc1c(Cl)cc(Cl)c2ccc(CN3CCCCC3)nc12`, the growth was 29.3% (inactive).
With `c1nc2ccc(-c3cc4ccc5[nH]ncc5c4c4c3CCCC4)cc2[nH]1`, the growth was 17.1% (inactive).
As for `Cc1c(-c2noc(-c3ccc([N+](=O)[O-])cc3)n2)no[n+]1[O-]`, the figure is 104% (inactive).
The same measure for `O=C(NC1CCCCC1)OCc1c(COC(=O)NC2CCCCC2)c(-c2ccc(Cl)c(Cl)c2)n2c1CCC2`: -61.7% (active); for `OC(COc1cccc2ccccc12)CN1CCN(c2ccc(Cl)cc2)CC1` (stereo not drawn): 58.7% (inactive) and 96.8% (inactive).
As to `CC(=O)OCC(=O)C1CCC=CC1OC(C)=O` (stereo not drawn), the growth was 85.6% (inactive).
The same measure for `COC(=O)[C@H]1CCCN1C(=O)[C@H]1CCCN1C(=O)[C@H](Cc1c[nH]c2ccccc12)NC(=S)Nc1cc(C(F)(F)F)cc(C(F)(F)F)c1`: 61% (inactive).
Turning to `CN(C)C[C@@H]1CCn2cc(c3ccccc32)C2=C(C(=O)NC2=O)c2cn(c3ccccc23)CCO1`, the growth is 23.3% (inactive).
The same measure for `C[N+]1(CCC[N+]2(C)C[C@@H]3[C@H](C2)[C@@H]2C=C[C@H]3C2)CCOCC1` (stereo partly drawn): 108% (inactive); for `COc1cc2c(cc1OC)-c1ccc3cc4c(cc3c1N(CCCn1ccnc1)C2)OCO4`: -63.7% (active).
The same measure for `Cc1cc(/C=C2\SC(=Nc3ccccc3)N(C3CCCC3)C2=O)c(C)n1-c1ccc(Cl)cc1`: -84.2% (active).
With `C=C(C(=O)c1ccccc1)C(NC(C)(C)C)c1ccccc1` (stereo not drawn), the growth is -37.3% (active).
As for `CCCCc1nc(/C=N/Nc2nc(Nc3ccccc3)nc(Nc3ccc(S(N)(=O)=O)cc3)n2)c(Cl)[nH]1`, the figure is -12.5% (active).
As for `CC(C)[C@@H](C)/C=C/[C@@H](C)[C@H]1CCC2=C3C=CC4=CC(=O)CC[C@]4(C)[C@H]3CC[C@@]21C`, the figure is 97.3% (inactive); as for `c1coc2occoc=2o1`, 98.6% (inactive).
Turning to `Cc1nccc2c3ccc(OCc4cn(Cc5ccc(Br)cc5)nn4)cc3n(CCCc3ccccc3)c12`, the growth was 93.4% (inactive).
As for `C[n+]1c2ccccc2c(Nc2ccc(NS(=O)(=O)CCCCN=C(N)N)cc2)c2ccc(N)cc21`, the figure is 39% (inactive); as for `Cc1cc(NCc2cc(Nc3ccnc4cc(Cl)ccc34)ccc2F)nc(N2CCSCC2)n1`, -17.3% (active).
As for `CCOC(=O)CCCS(C)(=O)=O`, the figure is 126% (inactive).
The same measure for `CC(=O)[C@@]12O[C@](C)(c3ccccc3)O[C@@H]1CC1C3CCC4=CC(=O)CC[C@]4(C)C3CC[C@@]12C` (stereo partly drawn): 32.8% (inactive); for `Oc1cc(O)c(Br)cc1Br`: 101% (inactive).
Regarding `COC(=O)[C@]12CC[C@@H](C)[C@H](C)[C@@H]1C1=CC[C@@H]3[C@@]4(C)C(c5ncon5)=C[C@@](C)(CO)C4=CC[C@@]3(C)[C@]1(C)CC2`, the growth was -28.9% (active).
As for `CC1CCN(CCCCCOc2ccc3oc4ccc(Cl)cc4c(=O)c3c2)CC1`, the figure is 54.5% (inactive).
As for `COCCOC(C)C(/C=N/NC(N)=S)=N/NC(N)=S` (stereo not drawn), the figure is 7.98% (active); as for `Cc1ccc(/C=C2/C(=O)N(C)c3ccc(S(=O)(=O)Nc4ccc(C(C)(C)C)cc4)cc32)s1`, 63.1% (inactive); as for `Cc1ccccc1N1C(=O)c2cc(S(N)(=O)=O)c(Cl)cc2NC1C` (stereo not drawn), 119% (inactive).
The same measure for `COc1cc(/C=N\NC(=O)CN2CCN(c3cc4c(cc3F)c(=O)c(C(=O)N/N=C/c3ccc(O)c(OC)c3)cn4C3CC3)CC2)ccc1O`: -37.8% (active); for `Cc1ccc([P+](Cc2ccc([N+](=O)[O-])cc2)(c2ccc(C)cc2)c2ccc(C)cc2)cc1`: -11.7% (active).
For `CC1(C)CC(=O)NC1=O`, the growth was 100% (inactive).
The same measure for `CSc1nc(NCCCNc2ccnc3cc(Cl)ccc23)cc(-c2ccccc2)n1`: 11.3% (inactive); for `O=C(Nc1ccc(F)cc1)c1ccccc1`: 98.3% (inactive); for `COc1ccc(-c2nc3ccc(-c4nc5ccc(N6CCN(c7ccncc7)CC6)cc5[nH]4)cc3[nH]2)cc1OC`: -46.3% (active).
The same measure for `O=c1c2cc(C(F)(F)F)ccc2sc2c(NCCCNCCO)nc3ccccc3c12`: -74.3% (active).
With `C/C(=N/N)c1nnn(-c2ccc(Br)cc2)c1C`, the growth was 94.8% (inactive).
The same measure for `Cc1c(C(=O)CCl)c(=O)n(-c2ccccc2)n1C`: -19.1% (active); for `N#C/C(=C\c1ccc2ccccc2c1)c1cc2ccccc2[nH]1`: 30.5% (inactive).
